# Measured values: PubChem BioAssay (Tox21)
# Records with an inconclusive call do not appear. A call without a number means that no potency is given here. Values without a mark were called inactive. Activity calls are given as the source filed them. Calls come from the whole dose curve. Square brackets hold non-standard residues; d marks the D form. Peptide text beside a SMILES is read from it. * marks the point of attachment. Sta = CC(C)C[C@H](N)[C@@H](O)CC(=O)O; Isovaleryl = CC(C)CC(=O)*
# Assay: cAMP Responsive Elements (CRE) small molecule agonists, cell-based qHTS assay (AID 1963590)
# Settings: CRE-bla HEK293T, beta-lactamase FRET ratio, 3 h; series mostly up to 92.4 µM
# Text: U.S. Tox21 Program National Center for Advancing Translational Sciences [NCATS] Division of Preclinical Innovation [DPI] U.S. Environmental Protection Agency [EPA] National Institutes of Environmental Health Sciences [NIEHS] National Toxicology Program [NTP] U.S. Food and Drug Administration [FDA] Tox21 Assay Overview: CREB (cyclic-AMP Responsive Element Binding Protein) is a cellular transcription factor. It binds to certain DNA sequences called cAMP Responsive Elements (CRE) and regulates the transcription of the genes. […] This cell line can be used to find agonists/antagonists of the cyclic AMP signaling pathway. The activation of the report gene under culture conditions can be detected by fluorescence intensity. This cell line has been used to screen the Tox21 10K compound library to identify agonists that induce oxidative stress.
# Tox21 Assay Protocol Summary: CRE-bla Hek 293T cells were suspended in assay medium (DMEM containing 10% dialyzed FBS, 0.1 mM NEAA, 1 mM sodium pyruvate and 25 mM HEPES) and dispensed at 2,000 cells/5 uL /well into 1536-well black wall/clear bottom plates using a Multidrop Combi (ThermoFisher Scientific, Waltham, MA) dispenser. After the assay plates were incubated at 37 C/5% CO2 for 18 hrs, 23 nL of compounds dissolved in DMSO, positive controls or DMSO only was transferred to the assay plate by a pintool workstation (Kalypsys, San Diego, CA). After the plates were incubated at 37 C/5% CO2 for 3 hrs, 1 uL of LiveBLAzer B/G FRET substrate (Invitrogen, Carlsbad, CA) was added to each well using Bioraptr Flying Reagent Dispenser (FRD, Aurora Discovery, San Diego, CA). The plates were incubated at room temperature for 2 h.
Compound,Potency,activation
O=S(=O)(O)c1ccc(Cl)cc1,inactive,
O=C(O)CCNC(=O)c1ccc(N=Nc2ccc(O)c(C(=O)O)c2)cc1,inactive,
FC1(F)C(F)(F)C(F)(F)C2(F)C(F)(C1(F)F)C(F)(F)C(F)(F)C1(F)C(F)(F)C(F)(F)C(F)(F)C(F)(F)C12F (stereo not given),inactive,
CC(CCc1ccccc1)NCC(O)c1ccc(O)c(C(N)=O)c1 (stereo not given),inactive,
CC(C)CCCC(C)NCCC(C)C (stereo not given),inactive,
COc1ccc2nc(SCc3ncc(C)c(OC)c3C)[nH]c2c1,inactive,
O=c1[nH]ncc2ccccc12,inactive,
CC(C(O)c1ccc(O)cc1)N1CCC(Cc2ccccc2)CC1 (stereo not given),inactive,
CCN(CC)CCNC(=O)c1cc(S(C)(=O)=O)ccc1OC,inactive,
CC(=O)c1ccc(C(C)=O)cc1,inactive,
COC(=O)c1ccc(NC(C)=O)cc1OC,inactive,
CCOC(=O)C1=C(C)NC(C)=C(C(=O)OC)C1c1cccc([N+](=O)[O-])c1 (stereo not given),inactive,
NC(=O)COCCN1CCN(C(c2ccccc2)c2ccc(Cl)cc2)CC1 (stereo not given),inactive,
CC(C)C(=O)OC/C=C/c1ccccc1,inactive,
CN1CCOC(c2ccccc2)c2ccccc2C1 (stereo not given),inactive,
CCCCCC(=O)OCC,inactive,
CN1CCC(=C2c3ccccc3CC(=O)c3sccc32)CC1,inactive,
C[N+]1(C)CCC(=C(c2ccccc2)c2ccccc2)CC1,inactive,
C=CCCCCCCCCC(=O)OCC,inactive,
N#Cc1ccc(C(=O)O)cc1,inactive,

Compound,Potency,activation
Nc1c2c(nc3ccccc13)CCCC2O (stereo not given),inactive,
CCCCCCC(O)CCOC(C)=O (stereo not given),inactive,
Cc1ccc2nc(N)[nH]c(=O)c2c1Sc1ccncc1,inactive,
COc1ccc(C(=O)N2CCN(CC(=O)N3CCOCC3)CC2)cc1,inactive,
CCCCC(CC)(CO)CO,inactive,
CCCC(=O)OCCC(C)C,inactive,
NC(=O)c1cn(Cc2c(F)cccc2F)nn1,inactive,
CN1[C@@H]2CC[C@H]1CC(OC(=O)C(O)c1ccccc1)C2 (stereo not given in full),inactive,
CC(C)CC(=O)N[C@H](C(=O)N[C@H](C(=O)N[C@@H](CC(C)C)[C@@H](O)CC(=O)N[C@@H](C)C(=O)N[C@@H](CC(C)C)[C@@H](O)CC(=O)O)C(C)C)C(C)C (Isovaleryl-VV[Sta]A[Sta]-OH),inactive,
CNS(=O)(=O)CCc1ccc2[nH]cc(C3CCN(C)CC3)c2c1,inactive,
NCCCNCCSP(=O)(O)O,,0.961% [at 8.39 µM]
CCCSS/C(CCO)=C(\C)N(C=O)Cc1cnc(C)nc1N,inactive,
COCCOC(=O)C1=C(C)NC(C)=C(C(=O)OC/C=C/c2ccccc2)C1c1cccc([N+](=O)[O-])c1 (stereo not given),inactive,
O=C(O)c1c(Cl)cccc1Cl,inactive,
CC(C)(O)c1ccccc1CC[C@@H](SCC1(CC(=O)O)CC1)c1cccc(/C=C/c2ccc3ccc(Cl)cc3n2)c1,inactive,
CCN(CC)C(C)CN1c2ccccc2Sc2ccccc21 (stereo not given),inactive,
CCOC(=O)[C@H](O)[C@@H](O)C(=O)OCC,inactive,
CC(=O)N(CC(O)CN(C(C)=O)c1c(I)c(C(=O)NCC(O)CO)c(I)c(C(=O)NCC(O)CO)c1I)c1c(I)c(C(=O)NCC(O)CO)c(I)c(C(=O)NCC(O)CO)c1I (stereo not given),inactive,
O=C(CCCN1CCC(O)(c2ccc(Br)cc2)CC1)c1ccc(F)cc1,inactive,
Cc1ccccc1C#N,inactive,
